# PfHsp40 yeast: compounds rescuing yeast from Plasmodium falciparum HSP40 toxicity; S. cerevisiae expressing PfHsp40, growth rescue, ATP luminescence; growth rescue, % at 12.5 µM; actives 0.68% (n = 340,000); AID 504582; in the data active = growth rescue above about 28%, passing the limit was not always enough; inconclusive = no clear call, values can overlap the other calls;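 note: yeast W303a lacking pdr1 and pdr3 grown in galactose medium; growth measured after three days at 30 °C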
# RecA intein inh: blocks M. tuberculosis RecA intein splicing. cell-free RecA intein splicing, fluorescence. inhibition, % (test concentration not listed). actives 0.75% (n = 290,000). AID 2221; in the data active = inhibition above about 30%; inconclusive = no clear call, values can overlap the other calls;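 note: 0% = vehicle wells and 100% = reference inhibitor control wells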
# Target sequence (P9WHJ3 whole entry, looked up): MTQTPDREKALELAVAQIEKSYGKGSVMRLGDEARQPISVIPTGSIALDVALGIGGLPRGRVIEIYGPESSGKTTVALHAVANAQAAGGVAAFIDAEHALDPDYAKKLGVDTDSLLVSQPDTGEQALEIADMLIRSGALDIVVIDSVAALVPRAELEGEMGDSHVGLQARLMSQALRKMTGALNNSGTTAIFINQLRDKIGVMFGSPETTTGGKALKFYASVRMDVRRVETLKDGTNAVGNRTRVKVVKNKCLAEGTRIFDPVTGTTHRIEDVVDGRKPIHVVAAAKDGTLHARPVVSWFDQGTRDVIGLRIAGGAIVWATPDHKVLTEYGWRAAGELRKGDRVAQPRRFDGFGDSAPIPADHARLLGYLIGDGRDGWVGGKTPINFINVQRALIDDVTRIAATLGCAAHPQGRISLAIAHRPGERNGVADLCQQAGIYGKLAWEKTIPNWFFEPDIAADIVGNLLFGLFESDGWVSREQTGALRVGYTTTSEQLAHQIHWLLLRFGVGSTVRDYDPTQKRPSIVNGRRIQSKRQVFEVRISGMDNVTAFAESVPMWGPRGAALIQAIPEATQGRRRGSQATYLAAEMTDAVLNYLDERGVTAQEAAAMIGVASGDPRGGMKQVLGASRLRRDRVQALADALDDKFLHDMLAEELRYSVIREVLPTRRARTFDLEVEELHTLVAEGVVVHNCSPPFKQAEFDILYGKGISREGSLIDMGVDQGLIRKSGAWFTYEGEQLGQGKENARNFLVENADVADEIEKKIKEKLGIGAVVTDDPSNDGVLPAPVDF
# SSB-PriA inh: K. pneumoniae PriA-SSBct interaction inhibition. AlphaScreen SSBct-PriA binding, biotinylated peptide. inhibition, % at 33 µM. actives 0.6% (n = 430,000); in the data active = inhibition mostly above about 37%, no sharp cut-off; inactive = mostly below about 20%;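 note: plate controls were negative control peptide for no effect and reference peptide for full effect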
# PrPC surface inh: inhibitors of human cell surface prion protein PrPC. P04156. inhibition, % at 13.8 µM. TR-FRET read-out. actives 0.43% (n = 370,000). AID 720596; in the data active = inhibition above about 24%; note: 0% = median of the test wells and 100% = reference compound wells
# BJeLR lethal: BJeLR cell viability loss | BJeLR (HRASV12) viability, CellTiter-Glo ATP luminescence, 48 h | inhibition, % (no concentration beside the values) | AID 1554 | actives 0.17% (n = 300,000); in the data active = inhibition above about 50%; inconclusive = no clear call, values can overlap the other calls
# PrP 5UTR inh: inhibition of PrP 5' UTR reporter expression; cell-based PrP 5' UTR mRNA reporter, plate reader; inhibition, % (no concentration beside the values); actives 0.35% (n = 340,000); in the data active = inhibition above about 52%; note: 0 = median of the neutral control wells
# An asterisk follows results filed as active; i = inactive; u = inconclusive; x = no result shown; ! = a repeat was not active. This is a sample that favours compounds with a hit; in the whole collection about 1.9% have one here.
SMILES,PfHsp40 yeast,RecA intein inh,SSB-PriA inh,PrPC surface inh,BJeLR lethal,PrP 5UTR inh
CC(C)c1nc(-c2ccc(N3CCN(C(=O)Cc4cn(C)c5ccccc45)CC3)nc2)no1,x,x,61*,x,x,x
COc1ccc(NC(=O)c2nc[nH]c2C(=O)N[C@@H](CC(C)C)C(=O)OC(C)(C)C)cc1,27*,-7,-9,2,-2,-7
COc1cc(OC)c(NC(=O)c2cc(-c3cc[nH]c3)n[nH]2)cc1Cl,x,x,29*,x,x,x
O=C(Nc1sc2c(c1-c1nc3ccccc3s1)CCCC2)C1CCCN1S(=O)(=O)c1cccs1 (stereo not drawn),x,x,-28,x,x,x
O=S(=O)(NCCC(O)c1ccc2c(c1)OCO2)C1CC1 (stereo not drawn),x,x,-9,x,x,x
CCCc1cc(=O)[nH]c(-n2nc(C)cc2NC(=O)C(=O)NCc2ccc(F)cc2)n1,x,x,-14,x,x,x
CN[C@H]1CCc2cc(OC)c(OC)c(OC)c2-c2ccc(N(C)CC(OC)OC)c(=O)cc21,1,-1,-3,-14,53*,x
CC(C)c1ccc(-c2csc(NC(=O)Nc3ccccc3F)n2)cc1,x,x,-2,x,x,x
O=C(NCCCn1ccnc1)Nc1ccc(Cl)c(Cl)c1,46*,0,76*,3,1,-35
COc1ccc(NC(=O)NCCCn2nc(-c3ccc(Cl)cc3)ccc2=O)cc1OC,x,x,-22,x,x,x
O=C(CSc1ccccc1)Nc1cc(S(=O)(=O)N2CCOCC2)ccc1N1CCOCC1,59*,-2,-4,-1,-1,-26
Cc1nn(-c2ccccc2)c(N)c1N=Nc1cccc(S(=O)(=O)N2CCOCC2)c1,1,1,47*!,-4,3,-30
Cc1cc(NC(=O)c2c[nH]c(=O)n(Cc3ccc4c(c3)OCO4)c2=O)on1,x,x,-5,x,x,x
C[Se]C[C@@H](N)C(=O)O,3,x,-1,6,x,-21
CCCc1cc(C(=O)NN=Cc2cccn2C)cs1,x,x,26,x,x,x
CN(C)c1ccc(N=Nc2ccccc2Br)cc1,-1,14,57*,1,7,1
CCCc1c(-c2ccc(O)cc2)nn(-c2ccc(O)cc2)c1-c1ccc(O)cc1,5,51*,8,x,5,-11
CCN(CC)C(=O)c1sc2nc(Cc3ccccc3)[nH]c(=O)c2c1C,-2,-1,-12,9,11,-13
Cc1nnc2ccc(N3CCN(S(=O)(=O)c4ccccc4)CC3)nn12,x,x,-6,x,x,x
COc1ccc(N/N=C(\C#N)C(N)=O)cc1,47*,2,x,-9,7,-21
COc1cc(C(=O)NC(C)c2ccccc2)on1 (stereo not drawn),x,x,-4,x,x,x
OC[C@@H](O)[C@H](O)C(/C=N/Nc1ccccc1)=NNc1ccccc1,x,x,i,x,x,x
COc1ccc(OC)c(S(=O)(=O)Nc2ccc(CN3CCN(C)CC3)cc2)c1,x,x,-1,x,x,x
CC(C)Cc1nc(SCc2cccnc2)c2c(=O)n(C)c(=O)n(C)c2n1,33*,6,-1,6,-5,-12
OCCCn1c(-c2ccccc2)csc1=Nc1ccccc1,-2,3,42*,6,-4,-12
SMILES,PfHsp40 yeast,RecA intein inh,SSB-PriA inh,PrPC surface inh,BJeLR lethal,PrP 5UTR inh
COc1ccc(C(=O)Nc2ccc(N3CCOCC3)cc2)cc1S(=O)(=O)N1CCOCC1,0,x,-8,1,x,-8
COc1cc(/C=C2/C(=O)N(c3ccc(C(=O)O)cc3)N=C2C)cc(OC)c1O,-1,2,-2,-5,8,-49
COc1ccc(Cl)cc1NC(=O)C[C@@H](C(=O)O)N1CCNCC1,x,x,-9,x,x,x
NC(=O)C1CCN(C2CC(=O)N(c3cccc(F)c3)C2=O)CC1 (stereo not drawn),6,1,-15,0,-4,-12
O=C1C2C3C=CC(C3)C2C(=O)N1CNc1ccccn1 (stereo not drawn),44*,-2,-12,2,-3,-22
COc1ccc(C2=Nn3c(nnc3-c3ccccc3C(F)(F)F)SC2)cc1OC1CCOC1 (stereo not drawn),1,x,-16,5,x,15
CCOc1ccc(NC(=S)Nc2cccc3ccccc23)cc1,-1,4,50*,3,5,-14
Cc1noc(Cc2csc(NC(=O)NCc3cccs3)n2)n1,x,x,-10,x,x,x
COc1cc([N+](=O)[O-])cc(C=NNC(=O)Cn2cncn2)c1O,x,x,23,x,x,x
O=C(Nc1ccc(Cl)c(Cl)c1)c1ccc(Cn2cc(Cl)cn2)cc1,0,8,-28,6,-4,-47
COc1ccc(NC(=O)C(c2cc3c(cc2[N+](=O)[O-])OCO3)N(C)c2ccccc2)cc1 (stereo not drawn),4,2,39*,-2,-4,-11
COc1ccc(C(=O)NCc2nnc(SCC(=O)Nc3cc(C(F)(F)F)ccc3Cl)o2)cc1,x,x,-9,x,x,x
Oc1cccc(/C=C/c2ccc3cccc(O)c3n2)c1,1,0,20,-32,8,-86
O=C(CCSc1ccc(Br)cc1)c1ccc(O)cc1,537*,10,-2,0,-9,-22
CCn1c(O)c(N=Nc2ccc(S(=O)(=O)N3CCOCC3)cc2)c(=O)n(CC)c1=S,0,24,1,-2,-1,-18
COc1ccc(CC(=O)Nc2cc(C)nn2-c2nc3c(cnn3-c3cccc(C)c3C)c(=O)[nH]2)cc1,x,x,60*,x,x,x
O=C(CSc1n[nH]c(-c2ccccn2)n1)Nc1ccccc1,-2,-4,82*,4,-2,-19
COc1ccccc1/C=C/CN1CCN(Cc2ccc(C)o2)C(CCO)C1 (stereo not drawn),0,4,25,-4,-6,-24
CCn1c(NN=O)nc2ccccc21,140*,7,6,0,8,7
O=S(=O)(CCSc1ccccn1)c1nc2ccccc2s1,59*,40*,-9,-6,-14,-21
Cc1ccc(NS(=O)(=O)c2ccc(N3CCN(c4ccc(O)cc4)CC3)c([N+](=O)[O-])c2)c(C)c1,70*,9,63*,2,-7,0
Cc1ccc(C(=O)Nc2ccc(SCC(=O)NCc3ccco3)nn2)cc1,x,x,-12,x,x,x
NS(=O)(=O)c1ccc(NN=C/C=C/c2ccccc2[N+](=O)[O-])cc1,x,x,48*,x,x,x
O=[N+]([O-])c1ccccc1Nc1nc(-c2cccnc2)cs1,0,x,52*,-19,-7,-15
CCCCCCSCc1ccc(O)c2ncccc12,x,x,83*,x,x,x
SMILES,PfHsp40 yeast,RecA intein inh,SSB-PriA inh,PrPC surface inh,BJeLR lethal,PrP 5UTR inh
O=S(=O)(c1ccccc1)c1cnn(-c2ccccc2)c1-c1ccc(F)cc1,49*,10,-4,-3,5,-11
Cc1cc(C)c(NC(=O)CN2CCOCC2)c(C)c1,x,x,-10,x,x,x
NC(=NN=Cc1ccc(F)cc1)NN=Cc1ccc(F)cc1,x,x,8,x,x,x
CCN1CCCc2cc(CCNC(=O)c3ccc(OC)c(OC)c3)ccc21,x,x,64*,x,x,x
CCOP(=O)(OCC)c1nc(-c2ccc(Cl)cc2Cl)oc1NC,x,x,10,x,x,x
O=[N+]([O-])c1ccc(C=Nc2cccc3ccccc23)s1,0,1,53*,x,2,-44
COc1ccc(N2CCN(C(=O)c3ccc(C)cc3)CC2)c([N+](=O)[O-])c1,33*,2,27,-20,-3,-15
Cc1cc(C)cc(NS(=O)(=O)c2ccc(-c3cnc(C4CC4)o3)cc2)c1,0,2,6,18,58*,67*
COc1ccc(C(CCN(Cc2ccc(OC)c(OC)c2)C(C)=O)c2ccccc2)cc1 (stereo not drawn),3,12,2,5,8,2

# Assay outcomes: PubChem, several laboratories
